Source: PubChem
Hits are enriched below; roughly 7.4% of the tested compounds scored in any of these assays.
MITF inh: inhibitors of MITF, primary screen, MITF inhibitor project, cell-based, luminescence | TRPM1 promoter luciferase, 24 h | inhibition, % (no concentration beside the values) | actives 0.28% (n = 37,000); in the data active means inhibition above about 85%; inconclusive means no clear call, values can overlap the other calls; inactive means below about 68%;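 further: human melanocyte line stably carrying TRPM1 promoter luciferase reporter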
Hedgehog inh: Hedgehog pathway signaling inhibitors, primary screen, luminescence, Shh-LIGHT2 cells, Gli-luciferase. inhibition, % (no concentration beside the values). actives 2.1% (n = 22,000). Shh-LIGHT2 Gli-luciferase reporter, 30 h;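 active means mean inhibition across valid replicates above about 65%, limit read from the data; inconclusive means mean under the limit, yet half or more replicates past it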;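 further: pathway switched on by Shh-conditioned medium diluted 1 in 25 in low serum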
NOMO-1 viab: NOMO-1 AML cell viability reduction, primary screen, STK33 inhibitor project, CellTiter-Glo luminescence. NOMO-1 AML viability, 72 h. inhibition, % (no concentration beside the values). actives 7.5% (n = 37,000); in the data active means inhibition above about 80%; inconclusive means no clear call, values can overlap the other calls
PD-1 reversal: activators reversing PD-1 mediated T-cell inhibition, primary screen, luminescence, primary human CD4 T cells, PD-L1 beads; CellTiter-Glo 96 h; activation, % (test concentration not listed); 29,000 tested, under 10 active; AID 2316, 2010; call rule not given here;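 further: 0% = median vehicle wells and 100% = positive control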
YB-1 expr inh: inhibitors of YB-1 gene expression, primary screen, cell-based, fluorescence; actives 0.37% (n = 30,000); U2OS, qRT-PCR YB-1 vs CDIP delta delta Cp, 16 h; active compounds read high; zero = DMSO, each unit about twofold; delta delta Cp (YB-1 minus CDIP) (concentration not given with the values);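 active means delta delta Cp rounded down to an integer at or above 3, about 3 SD of DMSO wells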;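 further: higher means less YB-1 transcript or more CDIP transcript relative to DMSO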
The depositor's hits bear a star; ? = inconclusive; . = not tested or not shown.

SMILES | MITF inh | Hedgehog inh | NOMO-1 viab | PD-1 reversal | YB-1 expr inh
C[C@@H]1CN([C@H](C)CO)C(=O)c2cccc(NC(=O)c3cnccn3)c2O[C@H]1CN(C)Cc1ccc(Cl)c(Cl)c1 | 24.4 | -7.7 | 95.8* | -5.7 | 0.0819
CCC(C)C(=O)OCC1(c2ccc(C)cc2OC(=O)C(C)C)CO1 (configuration not stated) | 2.5 | -17.6 | 117.7* | -9.0 | 0.955
CCCc1cc(=O)[nH]c(SCC(=O)Nc2cccc(F)c2)n1 | 5.6 | . | -1.2 | 1.9 | .
O=C(ON1C(=O)c2ccccc2C1=O)C1CCCCC1 | 17.8 | 69.8* | 125.9* | -2.7 | -0.332
COC(=O)Nc1nc2ccc(S(=O)c3ccccc3)cc2[nH]1 (configuration not stated) | 27.1 | -62.2 | 102.2* | . | 0.133
CC(Oc1cccc(NC(=O)c2ccccc2Cl)c1)C(=O)c1ccc(Cl)cc1 (configuration not stated) | -0.1 | . | 26.6 | . | .
CC(=O)Oc1ccc2ccc3ccc(OC(C)=O)c4ccc1c2c34 | 11.3 | 53.4 | 126.8* | -5.8 | -0.518
C/C=C(/C)C(=O)O[C@H]1CC(C)(C)C[C@H]2C3=CCC4[C@@]5(C)CC[C@H](O[C@@H]6O[C@H](C(=O)O)[C@@H](O[C@@H]7O[C@H](CO)[C@H](O)[C@H](O)[C@H]7O[C@@H]7O[C@H](CO)[C@@H](O)[C@H](O)[C@H]7O)[C@H](O)[C@H]6O[C@@H]6O[C@@H](C)[C@H](O)[C@@H](O)[C@H]6O)C(C)(C)C5CC[C@@]4(C)[C@]3(C)C[C@@H](O)[C@@]12CO (some centres not stated) | 91.6* | 99.4* | 119.5* | -14.9 | -1.09
Cc1ccc(C)n1-c1ccc(C(=O)OCC(=O)c2ccc(Cl)cc2)cc1 | -12.5 | 46.0 | 121.4* | -0.9 | -0.0578
C[C@@H]1CN([C@H](C)CO)C(=O)c2cccc(NC(=O)Nc3ccc4c(c3)OCO4)c2O[C@@H]1CN(C)Cc1ccc2c(c1)OCO2 | -20.4 | -33.9 | 9.5 | . | -0.0611
CCc1ccc(NC(=O)COc2ccc(NC(C)=O)cc2)cc1 | -10.5 | . | 3.0 | 3.3 | .
CC1=CC(=O)OC1(O)CCC(C)CC(=O)O (configuration not stated) | . | -0.7 | . | . | 0.241
COc1cc(O)cc(OC)c1OC | 17.2 | ? | 106.9* | . | 0.0525
C[C@H]1CN([C@@H](C)CO)C(=O)c2cccc(NC(=O)c3ccc(-c4nccs4)cc3)c2O[C@H]1CN(C)Cc1ccc(-c2ccccc2)cc1 | -4.9 | 18.7 | 58.1 | -2.7 | 0.178
CC(C)CC1NC(=O)C(CC(C)C)N(O[C@@H]2O[C@H](COC(=O)CCC(=O)O)[C@@H](O)[C@H](O)[C@H]2O)C1=O (some centres not stated) | 50.0 | 74.1* | 118.5* | -6.1 | 4.91*
CNCC(O)Cn1c2ccccc2c2ccccc21 (configuration not stated) | -16.6 | . | 7.0 | -1.4 | .
Cc1ccc(S(=O)(=O)N(C)C[C@@H]2Oc3c(NC(=O)Nc4ccc(F)cc4)cccc3C(=O)N([C@@H](C)CO)C[C@H]2C)cc1 | -16.5 | -0.1 | 1.2 | 1.2 | 0.0961
Cc1ccc(S(=O)(=O)Nc2ccc3c(c2)CC(=O)N([C@@H](C)CO)C[C@H](C)[C@@H](CN(C)Cc2ccc(C(F)(F)F)cc2)O3)cc1 | 22.8 | 68.7* | 98.1* | -0.5 | -0.302
CC(C)[C@H]1C=C(C(=O)NCc2ccccc2)O[C@@H](OCc2ccc(CO)cc2)C1 | . | . | . | . | 7.59*
COC(=O)c1ccccc1NC(=O)COc1ccc(Br)cc1C | -38.1 | . | -8.8 | -0.1 | .
COc1ccc(OC)c(NC(=O)COc2ccc(C(=O)Nc3cccc(C)c3C)cc2)c1 | 11.6 | . | 20.4 | -0.2 | .
C[C@@H]1CN([C@H](C)CO)C(=O)c2cc(NC(=O)Nc3cccc4ccccc34)ccc2O[C@H]1CN(C)Cc1ccc(Oc2ccccc2)cc1 | 1.0 | . | 108.6* | -9.2 | 0.0301
Cc1ccc(NC(=O)COc2ccc(I)cc2)c(C(=O)O)c1 | -11.1 | . | 15.4 | 1.8 | .
CS(=O)(=O)Nc1ccc(C(=O)CC2(O)C(=O)Nc3ccc(Br)cc32)cc1 (configuration not stated) | -22.8 | . | -13.9 | 0.2 | .
Cc1cc(C)nc(N/C(=N/S(=O)(=O)c2ccc(Br)cc2)N2CCC(C)CC2)n1 | -7.7 | -5.4 | 14.9 | -0.9 | -0.314
SMILES | MITF inh | Hedgehog inh | NOMO-1 viab | PD-1 reversal | YB-1 expr inh
CCc1cc(C(c2ccc(Cl)cc2)N2CCN(CCO)CC2)c(NC(=O)c2ccccc2)s1 (configuration not stated) | 54.6 | 81.2* | 116.8* | -6.2 | -0.176
O=C(CC1(O)C(=O)Nc2ccc(I)cc21)c1ccccn1 (configuration not stated) | 16.2 | . | 89.9* | . | .
COC(=O)CNC(=O)c1cn(-c2ccccc2)nc1-c1ccc(OC)cc1 | -8.5 | . | 112.7* | 0.3 | .
Cc1cc(N(CC(=O)Nc2cccc(C)c2C)S(C)(=O)=O)ccc1Br | -8.3 | . | -3.2 | . | .
C[C@@H]1CN([C@H](C)CO)C(=O)c2cccc(NC(=O)Nc3ccc(F)cc3)c2O[C@H]1CN(C)Cc1ccc2c(c1)OCO2 | 11.2 | 0.1 | 96.7* | -5.3 | -0.531
COC(=O)c1sc(NC(=S)Nc2c(C)nn(Cc3c(F)c(F)c(F)c(F)c3F)c2C)c(C(=O)OC)c1C | -27.4 | . | 10.8 | -0.1 | .
O=C(Cc1ccccc1)NC1CCN(C(=O)c2cccs2)CC1 | 1.6 | -19.3 | 14.5 | 0.2 | -0.0547
O=C(CSC1CC(=O)N(c2ccc(Cl)cc2)C1=O)Nc1ccc(Cl)cc1 (configuration not stated) | -6.5 | . | -7.1 | . | .
C[C@H]1CN([C@@H](C)CO)C(=O)c2cccc(NC(=O)CCCCCC(=O)Nc3ccccc3N)c2O[C@H]1CN(C)Cc1ccc(-c2ccccc2)cc1 | -7.6 | . | 121.8* | 1.6 | 0.418
COC(=O)c1cccc(C(=O)Nc2ccc(F)cc2)n1 | 1.4 | . | ? | 1.2 | 0.437
COc1ccc(SCC(=O)Nc2ccccn2)cc1 | -3.2 | -4.6 | 10.5 | 1.0 | -0.0463
C[C@H](CO)N1C[C@H](C)[C@@H](CN(C)Cc2ccc(-c3ccccc3)cc2)Oc2c(NC(=O)c3ccc(-c4nccs4)cc3)cccc2C1=O | 20.9 | 40.5 | 86.8* | -3.5 | -0.12
C[C@@H]1CN([C@H](C)CO)C(=O)c2cccc(NS(=O)(=O)c3ccc(F)cc3)c2O[C@@H]1CN(C)Cc1ccc(C(=O)Nc2ccccc2N)cc1 | 6.1 | . | 127.3* | -2.3 | 0.0601
C[C@H]1CN([C@@H](C)CO)C(=O)c2cccc(NC(=O)Nc3ccc(F)cc3)c2O[C@@H]1CN(C)Cc1ccccc1 | -11.0 | 52.5 | 100.8* | . | 0.293
C[C@@H]1CN([C@H](C)CO)C(=O)Cc2cc(NC(=O)Nc3ccc(C(F)(F)F)cc3)ccc2O[C@H]1CN(C)Cc1ccc(Cl)c(Cl)c1 | -1.2 | -14.8 | 31.1 | 1.1 | 0.242
O=C(Nc1ccccc1)C1CCCCC1 | -3.6 | . | 5.9 | 0.3 | 0.000929
CCC(CCC(=O)Nc1ccccc1[N+](=O)[O-])C(=O)O (configuration not stated) | -18.6 | . | 22.1 | . | .
